UBC13 inh: UBC13 polyubiquitin chain formation inhibitors, primary screen, biochemical, TR-FRET, uHTS; inhibition, % at 20 µM; Ubiquitin-conjugating enzyme E2 N (Homo sapiens), P61088; 330,000 compounds, 0.47% hits; in the data active means inhibition above about 45%, passing the limit was not always enough
Target sequence (P61088 whole entry, looked up): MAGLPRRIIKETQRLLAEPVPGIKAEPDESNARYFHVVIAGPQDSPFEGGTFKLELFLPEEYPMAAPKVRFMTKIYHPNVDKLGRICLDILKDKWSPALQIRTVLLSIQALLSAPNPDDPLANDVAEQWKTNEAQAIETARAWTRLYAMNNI
Rce1 inhib: yeast Rce1p protease inhibitors, primary screen, biochemical, fluorescence, cell-free homogeneous | CAAX prenyl protease 2 (Saccharomyces cerevisiae (strain ATCC 204508 / S288c)), Q03530 | yeast membranes, quenched prenylated peptide cleavage fluorescence | calls only | 290,000 compounds, 0.27% hits;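 active means fall in fluorescence gain of 50% or more versus controls, with final raw signal at or below 3038400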;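 further: plate controls were neutral control wells for no effect and wells lacking membranes for full effect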
Target sequence (Q03530 whole entry, looked up): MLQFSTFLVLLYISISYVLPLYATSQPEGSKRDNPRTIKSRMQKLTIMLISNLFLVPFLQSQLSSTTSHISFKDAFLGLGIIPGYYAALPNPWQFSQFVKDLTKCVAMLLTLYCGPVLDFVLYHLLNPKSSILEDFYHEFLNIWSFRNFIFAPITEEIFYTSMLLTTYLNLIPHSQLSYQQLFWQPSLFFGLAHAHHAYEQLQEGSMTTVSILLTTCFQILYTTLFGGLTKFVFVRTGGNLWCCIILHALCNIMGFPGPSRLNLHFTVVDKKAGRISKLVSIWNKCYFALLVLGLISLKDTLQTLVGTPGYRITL
MEKK2wt PB1 HTS: modulators of MEK5 binding to wildtype MEKK2, primary screen, biochemical, multiplex bead flow cytometry, Alexa488-MEK5 | Mitogen-activated protein kinase kinase kinase 2 (Homo sapiens), Q9Y2U5 | Alexa488-MEK5 binding to MEKK2 WT; actives lie on both sides | binding response (% of control), % at 10 µM | 290,000 compounds, 1.1% hits | AID 1531, 2009; in the data active means binding response below about 67% or above about 130%
MEKK3 PB1 HTS: modulators of MEKK3-MEK5 PB1 binding, primary screen, biochemical, wildtype MEKK3, multiplex bead flow cytometry, Alexa488-MEK5 | binding response (% of control), % at 10 µM | 290,000 compounds, 1.4% hits | bead-based flow cytometry, Alexa488-MEK5 binding to MEKK3; actives lie on both sides; 0 = blocked by unlabeled MEK5, 100 = vehicle | Mitogen-activated protein kinase kinase kinase 3 (Homo sapiens), Q99759;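 active means binding response more than 3 SD above or below the average of its plate-row segment, actives on both sides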;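 further: Alexa488 bead fluorescence after subtracting the streptavidin-only scavenger bead signal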
MEKK2 mut-MEK5: MEK5 binding signal on mutant MEKK2 PB1, primary screen, biochemical, multiplex bead flow cytometry, Alexa488-MEK5 | Alexa488-MEK5 binding to MEKK2 mutant | percent response, % at 10 µM | 290,000 compounds, 0.35% hits | AID 1530, 2009; in the data active means percent response above about 24%, passing the limit was not always enough
MEKK2wt confirm: modulators of MEK5 binding to wildtype MEKK2, confirmation, biochemical, single concentration, multiplex bead flow cytometry; 5,900 compounds, 2.4% hits; shares compounds with MEKK3 PB1 HTS; binding response (% of control), % at 10 µM; Alexa488-MEK5 binding to MEKK2 WT; actives lie on both sides; AID 1892, 2009; in the data active means binding response below about 16% or above about 210%; inactive means in between
MEKK2mut-MEK5: mutant MEKK2 PB1-MEK5 binding signal retest – biochemical, single concentration, multiplex bead flow cytometry, confirmation; 5,900 compounds, 2% hits; shares compounds with MEKK3 PB1 HTS; Alexa488-MEK5 binding to MEKK2 mutant; percent response, % at 10 µM; in the data active means percent response mostly above about 71%, no sharp cut-off; inactive means mostly below about 38%;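 further: higher means compound restores mutant binding toward wildtype level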
MEKK3-MEK5 inh: MEKK3 wild-type PB1 binding to MEK5, inhibitors, confirmation, biochemical, bead multiplex flow cytometry, single concentration, wildtype; shares compounds with MEKK3 PB1 HTS; Alexa488-MEK5 binding to MEKK3; stronger effect = lower value; binding response (% of control), % at 10 µM; 5,900 compounds, 1.8% hits; AID 1894, 2009;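 active means binding response below 72% of control, or above a set upper limit, though filed actives all read lower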;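 further: 100% = DMSO only wells and 0% = binding blocked by excess unlabeled MEK5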
* hit, by the source's call; i = inactive; ? = inconclusive; . = no result given; [ ] = dose if it differs, or a comment. In the library only some 2.5% were active in any assay of this set; here they are far more common.

SMILES | UBC13 inh | Rce1 inhib | MEKK2wt PB1 HTS | MEKK3 PB1 HTS | MEKK2 mut-MEK5 | MEKK2wt confirm | MEKK2mut-MEK5 | MEKK3-MEK5 inh
COc1ccc2c(CSc3nc4nc(C)cc(C)n4n3)cc(=O)oc2c1 | -10 | i | 123 | 122* | 6 | 97 | -3 | 100
COc1cc2nc(N(CCCN(C)C)C(=O)c3ccc(C(=O)c4ccccc4)cc3)sc2cc1OC | 27 | i | . | . | . | . | . | .
COc1ccc(C2C(C(=O)N3CCCCC3)CC(=O)N2c2ccc(OC)cc2)cc1 (configuration not stated) | 5 | . | 118 | 127* | 4 | 95 | -8 | 95
CC1=C(C(N)=O)C(c2ccc(Br)cc2)n2nc(CCCO)nc2N1 (configuration not stated) | 0 | i | 44*[inhibitor] | 72 | -11 | 107 | 4 | 103
Cc1ccsc1CN(C(=O)c1ccc([N+](=O)[O-])cc1)C1CCS(=O)(=O)C1 (configuration not stated) | -3 | i | 100 | 101 | -2 | . | . | .
Cc1ccc(S(=O)(=O)N2CCC[C@H]2C(=O)OCc2cc(=O)oc3cc(C)ccc23)cc1 | -2 | . | . | . | . | . | . | .
Cc1cc(C)n(C(=O)Cn2nc([N+](=O)[O-])c(Br)c2C)n1 | -12 | i | 108 | 109 | -1 | . | . | .
CCNc1ccc(C(=O)N/N=C/c2c(C)nn(-c3ccccc3)c2N2CCCC2)cc1[N+](=O)[O-] | -43 | i | 107 | 138* | 1 | 101 | 0 | 102
CCCCNCc1cc(Br)c(OCc2cccs2)c(OC)c1 | 24 | i | 136* | 95 | 21 | 123 | 8 | 100
CC1NC(=O)NC1CCCCCC(=O)NCCc1ccccc1 (configuration not stated) | -4 | i | -2.0*[inhibitor] | 1.0*[inhibitor] | -21 | 111 | 3 | 104
Fc1ccc(/C=C\c2nccc3c2[nH]c2ccccc23)cc1 | -3 | ? | 195* | 112 | 36 | 181 | 43 | 109
CCOC(=O)c1ccc(NC(=S)N(CCCN2CCCC(C)C2)Cc2cccs2)cc1 (configuration not stated) | 11 | i | 142* | 103 | 13 | 119 | 6 | 100
CC(C)Oc1ccc(S(=O)(=O)N2CCCCC2)cc1NC(=O)C1CSC2(C)CCC(=O)N12 (configuration not stated) | -9 | i | . | . | . | . | . | .
CCC1=NN(S(=O)(=O)c2ccc(C)cc2)C(O)(C(F)(F)F)C1 (configuration not stated) | -9 | i | 114 | 128* | 1 | 102 | -2 | 105
CCCCCNCc1ccc(Cl)cc1 | 14 | i | 103 | 100 | 0 | . | . | .
CCCN1CCN(CCCNC(=O)c2ccc3c(c2)NC(=O)c2ccccc2S3)CC1 | 22 | i | 109 | 101 | 3 | . | . | .
COc1ccccc1NC(=O)C(=O)NNS(=O)(=O)c1ccc2ccccc2c1 | 3 | i | 118 | 131* | 31 | 103 | 5 | 101
COc1ccc(N(CC(=O)N/N=C/c2ccc(N(C)C)cc2)S(=O)(=O)c2ccccc2)cc1 | -1 | i | 104 | 108 | 4 | . | . | .
O=C(COc1ccc(C2SCCS2)cc1)Nc1ccc(Cl)cc1 | 1 | i | 79 | 72*[inhibitor] | -15 | 99 | -3 | 101
CCOC(=O)c1c(-c2ccc(F)cc2)csc1/N=C/N(C)C | -6 | i | 117 | 129* | 2 | 103 | 6 | 107
Cc1ccc(C(OC(=O)c2ccco2)C(=O)NC(C)(C)C)cc1 (configuration not stated) | -1 | i | 103 | 103 | 5 | . | . | .
Cn1c(=O)c(/C=C/c2ccc(F)cc2)nc2ccccc21 | . | i | 55*[inhibitor] | 81 | -10 | 78 | -7 | 97
CC1Cc2ccccc2N1CC(=O)NCc1ccc2c(c1)OCO2 (configuration not stated) | 0 | i | 93 | 103 | 1 | . | . | .
O=C(O)CCn1c(CO)nc2ccccc21 | -1 | i | 107 | 129* | -1 | 106 | 5 | 105
CN(Cc1ccc(Cl)cc1Cl)C(=O)c1cc(=O)c2ccccc2o1 | 0 | i | 102 | 103 | 1 | . | . | .
SMILES | UBC13 inh | Rce1 inhib | MEKK2wt PB1 HTS | MEKK3 PB1 HTS | MEKK2 mut-MEK5 | MEKK2wt confirm | MEKK2mut-MEK5 | MEKK3-MEK5 inh
O=C(Cc1coc2ccc3ccccc3c12)NC1CCCc2ccccc21 (configuration not stated) | 19 | i | 106 | 135* | 1 | 97 | -9 | 95
CC(=O)NS(=O)(=O)c1ccc(NC(=O)/C=C/c2cn(-c3ccccc3)nc2-c2ccccc2)cc1 | -19 | i | 91 | 96 | -6 | . | . | .
Cc1ccc(/C=C/c2nc3ccccc3c(=O)[nH]2)cc1 | 8 | i | 110 | 111 | 7 | . | . | .
COc1cc(CN2CCCC(C(=O)N3CCc4ccccc4C3)C2)cc(OC)c1OC (configuration not stated) | 4 | i | 113 | 104 | 4 | . | . | .
COc1ccc(OCc2n(CC(=O)OC3CC(C)CCC3C(C)C)c3ccccc3[n+]2C)cc1 (configuration not stated) | 33 | i | 162* | 111 | 40 | 158 | 29 | 108
O=C(NCc1ccco1)c1ccc(=O)[nH]n1 | -10 | i | 90 | 82*[inhibitor] | -11 | 117 | 1 | 103
COc1cccc(NC(=O)CSC2=NN3CCCC(=O)N=C3S2)c1 | 1 | i | 95 | 102 | 1 | . | . | .
CC1(c2ccccc2)CC(C)(C)N2C(=O)C3(C(C#N)=C(N)Oc4cc(O)ccc43)c3cccc1c32 (configuration not stated) | -6 | i | 88 | 101 | -4 | . | . | .
CCN(CC(=O)NCc1ccc(Cl)cc1)C(=O)CCC(=O)c1ccc(F)cc1 | 1 | i | . | . | . | . | . | .
O=C(CSc1nnc(C2CC2)n1CC1CCCO1)Nc1ccccc1Cl (configuration not stated) | 2 | . | 103 | 100 | 0 | . | . | .
O=C(Nc1ccc(Cl)cn1)c1ccc2c(Cl)c3c(nc2c1)CCC3 | 5 | i | 47*[inhibitor] | 40*[inhibitor] | -13 | 79 | -19 | 70*
CCN1/C(=N\N)c2cccc3cccc1c23 | -20 | i | -8.0* | 58*[inhibitor] | -11 | 64 | -11 | 77

Assay outcomes from PubChem BioAssay.
